MBNL1-CUG inh: MBNL1-poly(CUG) RNA binding inhibition; Q9NR56; TR-FRET MBNL1-His/biotin-(CUG)12 binding, 665/545 ratio; Potency, µM (doses to about 57.5 µM), inactives show at the highest dose activity change, negative = inhibition, actives largely listed as inhibitors; 0.036% of 280,000 active; AID 2675; active = well fitted inhibition curve with a large enough effect in the signal ratio, with a control signal flat, not every such curve was filed as active; inconclusive = small, poorly fitted or top-dose-only effect, or effect the other way, or a change in a side signal; inactive = no such curve, though single readings can be large or run the other way; the % refers to the signal ratio; note: potency is the fitted concentration of half-maximal effect; % is set by controls: 0 for no effect and ±100 for the full control effect
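His-tagged MBNL1 binding to biotinylated (CUG)12 RNA was measured by TR-FRET using terbium anti-His antibody (0.055 ng/ul final) and streptavidin-XL665 (5 nM final). Compounds were titrated 92 nM to 58 uM; 60 min at room temperature.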
CtBP-E1A blk: blocks the CtBP interaction with E1A; 0.49% of 340,000 active; activity change, % (concentration not given with the values); AlphaScreen GST-E1A/His-CtBP binding, 1536-well; stronger effect = lower value; in the data active = activity change below about -65%; inconclusive = mostly about -30% to -63%; note: % is set by controls: 0 for no effect and ±100 for the full control effect
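Homogeneous bead-based format: GST-tagged E1A captured on glutathione donor beads, His-tagged CtBP on nickel acceptor beads; compounds precede bead addition by 2 h at 37 °C.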
Six1-Eya2 inh: inhibitors of human Six1/Eya2 interaction. Q15475+O00167. AlphaScreen GST-Six1/His-Eya2 binding, biochemical; stronger effect = lower value. activity change, % (test concentration not listed). 0.56% of 360,000 active; in the data active = activity change below about -65%; inconclusive = mostly about -30% to -63%; note: % is set by controls: 0 for no effect and ±100 for the full control effect
Target sequence (O00167 whole entry, looked up): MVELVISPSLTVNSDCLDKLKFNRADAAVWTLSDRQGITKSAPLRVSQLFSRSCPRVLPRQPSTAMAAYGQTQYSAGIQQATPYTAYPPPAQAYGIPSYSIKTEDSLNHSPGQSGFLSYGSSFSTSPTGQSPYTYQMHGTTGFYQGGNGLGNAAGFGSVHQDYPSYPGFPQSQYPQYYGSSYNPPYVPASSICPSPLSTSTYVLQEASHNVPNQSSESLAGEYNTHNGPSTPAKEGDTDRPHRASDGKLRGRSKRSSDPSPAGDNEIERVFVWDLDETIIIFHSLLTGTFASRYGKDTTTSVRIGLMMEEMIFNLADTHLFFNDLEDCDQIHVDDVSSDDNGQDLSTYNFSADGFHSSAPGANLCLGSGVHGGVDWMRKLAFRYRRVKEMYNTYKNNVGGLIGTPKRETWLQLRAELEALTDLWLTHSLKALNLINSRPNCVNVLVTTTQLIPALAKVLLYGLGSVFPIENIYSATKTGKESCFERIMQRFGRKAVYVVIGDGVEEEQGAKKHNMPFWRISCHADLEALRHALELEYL
Target sequence (Q15475 whole entry, looked up): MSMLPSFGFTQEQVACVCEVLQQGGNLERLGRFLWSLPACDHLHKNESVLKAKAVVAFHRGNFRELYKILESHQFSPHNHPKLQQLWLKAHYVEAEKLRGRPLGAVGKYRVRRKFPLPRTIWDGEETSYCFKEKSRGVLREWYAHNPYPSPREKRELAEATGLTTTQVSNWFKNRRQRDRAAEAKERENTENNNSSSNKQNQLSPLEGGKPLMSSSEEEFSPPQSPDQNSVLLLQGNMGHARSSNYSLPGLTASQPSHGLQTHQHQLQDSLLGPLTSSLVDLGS
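Compounds are tested against tagged Six1 and Eya2 proteins bridged by glutathione donor and nickel acceptor beads; after a one-hour incubation at 37 °C without light, AlphaScreen emission is recorded.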
CBFb-RUNX1 inh: inhibitors of human CBF-beta and RUNX1 interaction; 230,000 tested, under 10 active; AID 1477; Q01196+Q13951; AlphaScreen CBFb-His/RUNX1-biotin binding, biochemical; Potency, µM (series often up to 59.8 µM), for inactives: at the top dose activity, negative = inhibition, actives largely listed as inhibitors; note: % of control where 0% means no effect
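AlphaScreen proximity signal reports loss of binding between His-tagged CBF-beta and biotin-labelled RUNX1, each at 30 nM. Proteins are pre-associated for 20 minutes, compounds added for 15 minutes, then beads for 90 minutes, all at ambient temperature.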
RORgamma inh: inhibitors of mouse ROR gamma transcriptional activity. Drosophila S2 Gal4-RORgamma UAS-luciferase reporter, 20 h. Potency, µM (series often up to 53.6 µM), for inactives: at the highest dose activity change, negative = inhibition, actives largely listed as inhibitors. 5.4% of 310,000 active; note: potency is the fitted concentration of half-maximal effect; % is set by controls: 0 for no effect and ±100 for the full control effect; nearly all actives have a fitted effect of over 60% in size
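A Gal4/UAS one-hybrid system in insect cells: metallothionein-promoter Gal4–ROR gamma fusion plus Photinus luciferase reporter. Copper sulfate 700 uM final, 20 hr ambient incubation, luminescent detection after 10 min with reagent.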
VP16 counter: counter-screen for ROR gamma inhibitors: Gal4-VP16 reporter; Drosophila S2 Gal4-VP16 UAS-luciferase, luminescence, 20 h; 3.5% of 310,000 active; Potency, µM (doses to about 53.6 µM), for the others: at the highest dose activity, negative = inhibition, most hits filed as inhibitors;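 note: Gal4-VP16 expression switched on by copper sulfate through the metallothionein promoter; potency is the fitted concentration of half-maximal effect; % is set by controls: 0 for no effect and ±100 for the full control effect; nearly all actives have a fitted effect of over 50% in size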
The depositor's hits bear a star; ? = inconclusive; . = not tested or not shown; [ ] = dose if it differs, or a comment. This is a sample that favours compounds with a hit; in the whole collection about 5.5% have one here. Unless noted, calls come from the whole dose curve; as a rule, active = well fitted curve in the direction sought with a large enough effect; inconclusive = small, poorly fitted or top-dose-only effect, or another doubt; inactive = no such curve, though single readings can be large; an effect the other way counts as inactive or inconclusive.

SMILES | MBNL1-CUG inh | CtBP-E1A blk | Six1-Eya2 inh | CBFb-RUNX1 inh | RORgamma inh | VP16 counter
COc1ccc(C2CC(=O)C=C3c4ccc(OC)cc4CCC32)cc1 (configuration not stated) | . | 15.8 | 2.5 | . | . | .
CC(=O)N1CC(O)CC1C(=O)O (configuration not stated) | . | . | . | . | -15.3% | -1.2%
S=C(NCCC(c1ccccc1)c1ccccc1)Nc1ccccc1Cl | -12.2% | -0.8 | -4.7 | -0.7% | 12.6µM* | ?
Cc1ccc(C)o1 | . | . | . | 7.2%[21.7 µM] | -1.0% | 5.0%
C=CCOc1ccc(CNn2cn[nH]c2=S)cc1OCC | 7.3% | 8.6 | -2.3 | 2.1% | 11.2µM* | -12.7%
CN1C[C@@H]2[C@@H]3C(=O)N(Cc4ccccc4)C(=O)[C@@H]3[C@](Cc3ccccc3)(C1=O)N2C(=O)c1ccc(F)cc1 | . | 3.2 | 0.0 | . | . | .
O=C(Nc1nc(-c2ccccn2)cs1)c1ccc(F)c(S(=O)(=O)N2CCOCC2)c1 | . | -92.9* | -92.6* | . | . | .
O=C1/C(=C/c2ccc(C(=O)O)cc2)CCC/C1=C\c1ccc(C(=O)O)cc1 | . | 3.2 | -67.2* | -0.4% | -16.6% | 1.6%
CCc1ccc(NC(=S)Nc2ccc3[nH]c(=O)[nH]c3c2)cc1 | 2.2% | -22.0 | 0.1 | -0.8% | 12.6µM* | -65.5%
COc1cc(NC(=S)NC(=O)CCc2ccccc2)cc(OC)c1 | -2.7% | -11.3 | -9.6 | . | 0.562µM* | 7.08µM*
O=C(CCCCl)NC(=S)Nc1ccc(CN2CCOCC2)cc1 | -6.3% | 0.0 | 12.2 | -0.1% | -22.0% | 2.9%
O=C(OCn1ncc(Br)c(Br)c1=O)c1ccc(F)cc1 | 152.9% | 7.7 | -7.3 | 3.3% | ? | 0.631µM*
CC1CCCN(C(=O)C2CC(=O)N(c3ccc(Cl)cc3)C2)C1 (configuration not stated) | 1.2% | 5.1 | 1.0 | . | -14.7% | -20.6%
CCN(CC)CCNC(=S)Nc1ccc(Cl)cc1 | -3.2% | 6.7 | -5.0 | -7.4% | -29.2% | -2.2%
CCOC(=O)[C@]12CCCC=C1N(Cc1ccco1)C(=O)[C@H](CC(=O)N1CCN(C(=O)c3ccco3)CC1)C2 | . | -4.1 | 2.2 | . | . | .
Cc1ccc2c(c1)Oc1ccc(NC(=O)CCl)cc1C(=O)N2 | -0.1% | 9.5 | -3.0 | 4.9% | 10µM* | 17.8µM*
CCOc1ccc(C(=O)Nc2nc3ccccc3[nH]2)cc1OCC | -2.2% | -7.6 | -9.7 | -2.5% | 1.41µM* | 15.8µM*
CCCCOc1ccc(S(=O)(=O)NC(=O)C2(C)CCN2C(=O)c2c(C)noc2C)cc1 (configuration not stated) | . | 5.5 | 1.4 | . | . | .
Cc1ccc(-n2c(Cc3ccccc3)n[nH]c2=S)cc1 | -12.0% | 1.3 | 0.6 | 0.9% | 3.98µM* | 10µM*
Nc1cc2nsnc2cc1Br | ? | ? | -1.7 | -7.3% | 12.6µM* | -10.2%
O=C1c2ccccc2C(=O)N1c1ncc(Cc2ccc(Cl)cc2)s1 | . | 2.3 | 3.2 | -14.0% | -21.9% | -5.7%
Cc1ccc(N2CCN(C(=S)Nc3ccccc3C)CC2)cc1 | 1.0% | 3.1 | -2.1 | . | 10µM* | ?
CC(=O)Nc1ccc(S(=O)(=O)N2CCC(C(=O)NC3CCCC3)CC2)cc1 | -0.5% | 6.2 | 5.4 | . | -1.1% | 3.5%
Fc1cccc(NC(=S)NCCc2ccccc2)c1 | -13.3% | 0.4 | -0.6 | -6.7% | 3.16µM* | ?
CC1CCCCN1CCCNC(=O)Cn1c(=O)c2cccn2c2ccccc21 (configuration not stated) | 1.7% | 2.0 | -2.1 | . | -18.0% | -4.7%
SMILES | MBNL1-CUG inh | CtBP-E1A blk | Six1-Eya2 inh | CBFb-RUNX1 inh | RORgamma inh | VP16 counter
Cc1ccc(-c2nnc(N3CCCCC3)c3ccccc23)cc1S(=O)(=O)N(C)C | 6.2% | 49.2 | 11.1 | 5.7% | 5.8% | 17.8µM*
N#CCC(=O)c1sccc1-n1cccc1 | 9.3% | 0.0 | -13.1 | -21.9% | 15.8% | 3.4%
Cc1cc(C)cc(NC(=S)NCCN(C2CCCCC2)C2CCCC2)c1 | -12.5% | . | -11.6 | 0.6% | 4.47µM* | -0.1%[10 µM]
N#C/C(=C(/O)c1ccc([N+](=O)[O-])cc1)c1nnc2n1CCCCC2 | ? | 4.7 | -1.5 | 0.2% | 17.8µM* | ?
O=C(CCN1CCOCC1)c1ccc(Br)cc1 | -8.0% | 7.1 | 1.4 | 6.0% | ? | 12.6µM*
CCOC(=O)C(=Cc1ccc2c(c1)OCO2)c1ccccc1 | . | 5.0 | 2.0 | . | . | .
CCOC(=O)CCCCCC(=O)Nc1ccc2c(c1)C(=O)N([C@H](C)CO)C[C@@H](C)[C@H](CN(C)S(=O)(=O)c1cn(C)cn1)O2 | . | 4.9 | 1.0 | . | . | .
Cc1nc(CCNC(=O)C2CCC(=O)N(Cc3cccc(F)c3)C2)sc1C (configuration not stated) | -4.3% | 3.0 | -0.1 | . | -2.9% | -7.1%
CC1CCCO1 (configuration not stated) | . | . | . | ? | 17.0% | 7.4%
CCc1nc(SCC(=O)Nc2nnc(CC)s2)c2c(=O)n(C)c(=O)n(C)c2n1 | 1.6% | 2.5 | 14.9 | . | 35.8% | ?
CC(=O)Oc1ccc(C(=O)Nc2ccc(C3(C#N)CCCC3)cc2)cc1 | 28.1% | . | -1.9 | . | 0.355µM* | 0.398µM*
COc1ccc(CC2S/C(=N/N=C/c3ccccc3O)NC2=O)cc1 (configuration not stated) | -5.6% | 8.4 | -1.9 | -2.2% | 5.62µM* | ?
COc1cc(C(=O)NC(=S)Nc2ccc3c(c2)OCO3)cc(OC)c1OC | -4.7% | 0.9 | 10.7 | ? | 14.1µM* | ?
O=S(=O)(c1ccc(NC(=S)NCCC(c2ccccc2)c2ccccc2)cc1)N1CCOCC1 | . | -1.5 | -6.6 | 7.4% | 6.6% | -12.3%
COc1c(Br)cc(/C=N/n2c(-c3ccccc3)n[nH]c2=S)c(O)c1Br | -5.8% | . | 12.8 | . | 12.6µM* | ?
Cc1cc(C)cc(-n2ncc3c2CCCC3NC(=O)c2ccccc2)c1 (configuration not stated) | . | -1.0 | -1.8 | . | . | .
O=C1c2c(O)cccc2C(C2OC(CO)[C@@H](O)[C@H](O)[C@H]2O)c2cc(CO)cc(O)c21 (some centres not stated) | . | -0.6 | 5.4 | . | . | .
C[C@@H]1CN([C@@H](C)CO)C(=O)CCCn2nncc2CO[C@@H]1CN(C)C(=O)Nc1ccccc1 | . | -1.0 | -0.6 | . | . | .
COC(=O)[C@@]1(Cc2ccc(F)cc2)[C@H]2c3cc(C(=O)N(C)C)n(Cc4cccc5ccccc45)c3C[C@H]2CN1C(=O)c1ccccc1 | . | . | . | -15.4% | 44.4% | -15.3%
CC1=NOC(=O)/C1=C/c1ccc(O)c(Cl)c1 | 6.8% | -1.0 | 6.8 | . | 11.2µM* | 15.8µM*
